According to PubChem BioAssay (NCI):
The panel holds about 83,000 compounds, 20% with a hit somewhere; the sample as a whole holds those more often.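 How to read the values: 0–100, growth inhibition (40 = 60% inhibited); 0, no net growth; -100 to 0, cell death (-40 = 40% of starting cells died; -100 = all dead).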 A number with no mark means an inactive call. Calls of active or inactive are those of the source. Rule for the calls: active = growth percent below 10; inactive = the rest.

System: HS 578T breast
Test: NCI-60 one-dose screen, 48 h (100 = growth as untreated, 0 = no growth, -100 = all killed)
Conditions: 10 µM unless noted

Question: How did the growth turn out when `COc1ccc2c(c1)C1(C(=O)N2)C(C#N)=C(c2ccccc2)Nc2c1c(-c1ccccc1)nn2-c1ccccc1` (stereo not given) was run?
Answer: The growth was 40%.

Question: For `CCN1CCC[C@H]1c1cc(O)c2c(c1OC)C[C@H]1C[C@H]3[C@H](N)C(=O)C(C(N)=O)=C(O)[C@@]3(O)C(=O)C1=C2O`, which growth is on record?
Answer: The growth was -3.05% (active).

Question: How did the growth turn out when `O=C(/C(=C/c1ccc([N+](=O)[O-])cc1)SCc1ccccc1)c1ccc(Cl)cc1` was run?
Answer: Its growth is 75.7%.

System: NCI/ADR-RES ovarian
Test: as above
Conditions: 10 µM unless noted

Question: With `CCOC(=O)c1cnn(-c2nc(-c3ccc(F)cc3)c(C#N)c(N3CCOCC3)n2)c1N` as the compound, how does the growth read?
Answer: Its growth is 96.7%.

Question: `CNCc1cccc2c1OCCOCCOCCN(CCN1CCOCC1)S(=O)(=O)c1ccc(cc1)-c1cnc(N)c(n1)C(=O)N2` was tested. Which growth did it give?
Answer: Its growth is 108%.

Question: How did the growth turn out when `C=CCn1c(SCC(=O)Nc2ccc(C(=O)/C=C/c3ccc(Cl)cc3)cc2)nnc1-c1cc(OC)c(OC)c(OC)c1` was run?
Answer: Its growth is 95.5%.

Question: Which growth does the source give for `COc1ccc(C(=O)c2cc(OC)c(C)c(OC)c2)cc1OC(=O)CCl` here?
Answer: The growth was 10.5%.

Question: How did the growth turn out when `CN(C)C(CNc1oc(-c2cccc3ccccc23)nc1C#N)c1ccco1` (stereo not given) was run?
Answer: The growth was 94.8%.

Question: `Cc1cnc(-c2ccc(-c3ccc(NC(=O)Nc4c(F)cc(F)cc4F)cc3F)c3c2C(=O)NC3)[nH]1` was tested. Which growth did it give?
Answer: The growth was 72.4%.

Question: Which growth does the source give for `COc1ccc(-c2cc(C(=O)N3N=C(c4ccc(N)cc4)CC3c3ccc(OC)cc3)c3cc(OC)ccc3n2)cc1` (stereo not given) here?
Answer: Its growth is -8.76% (active).

Question: `O=c1nc(-c2ccccc2)c2cc(-c3ccc(N4CCCC4)nc3)ccc2[nH]1` was tested. Which growth did it give?
Answer: Its growth is 63.9%.

Question: Which growth does the source give for `CC(=O)Nc1c(C(=O)Nc2ccccc2)sc2nc3c(cc12)C(OC(C)=O)CCC3` (stereo not given) here?
Answer: The growth was 88.4%.

Question: Which growth does the source give for `CCN1CCN(c2ccc(NC(=O)Nc3nc4ccc(-c5ccccc5OC)cc4s3)cc2)CC1` here?
Answer: The growth was -67.3% (active).

Question: `Cc1cc(C)nc(NS(=O)(=O)c2ccc(Nc3ccc4c5c(n(CCCN(C)C)c(=O)c4c3)-c3ccccc3C5=O)cc2)n1` was tested. Which growth did it give?
Answer: The growth was 98.6%.

Question: `COc1cc(NC(=O)c2cc(O)c(C/C=C(\C)CCC=C(C)C)c(O)c2)cc2c1O[C@]1(C)CC[C@@H](O)C(C)(C)[C@H]1C2` was tested. Which growth did it give?
Answer: Its growth is 65%.

Question: With `CN(CCC#N)C(=O)Nc1ccccc1` as the compound, how does the growth read?
Answer: Its growth is 102%.

Question: `O=C(O)c1cn(C2CC2)c2cc(N3CCN(Cc4nnc(Nc5ccccc5)o4)CC3)c(F)cc2c1=O` was tested. Which growth did it give?
Answer: The growth was 107%.

Question: How did the growth turn out when `COc1ccc2c(c1)C1(C(=O)N2)C(C#N)=C(c2ccccc2)Nc2c1c(-c1ccccc1)nn2-c1ccccc1` (stereo not given) was run?
Answer: The growth was 92.7%.

Question: With `CCN1CCC[C@H]1c1cc(O)c2c(c1OC)C[C@H]1C[C@H]3[C@H](N)C(=O)C(C(N)=O)=C(O)[C@@]3(O)C(=O)C1=C2O` as the compound, how does the growth read?
Answer: The growth was 9.29% (active).

System: T-47D breast
Test: as above
Conditions: 10 µM unless noted

Question: With `CCOC(=O)c1cnn(-c2nc(-c3ccc(F)cc3)c(C#N)c(N3CCOCC3)n2)c1N` as the compound, how does the growth read?
Answer: Its growth is 83.9%.

Question: For `Cc1c(O)c(=O)ccn1-c1nc2ccccc2s1`, which growth is on record?
Answer: Its growth is 92.4%.

Question: For `Nc1ccc(C2=NN(C(=O)c3cc(-c4ccc(Cl)cc4)nc4ccccc34)C(c3ccc(Cl)cc3)C2)cc1` (stereo not given), which growth is on record?
Answer: Its growth is 38%.

Question: Which growth does the source give for `COc1ccc2nc(-c3ccc(OC)c(OC)c3)cc(-c3nnc(SCC(=O)Nc4ccc(C(C)=O)cc4)o3)c2c1` here?
Answer: The growth was 94.6%.

Question: How did the growth turn out when `COc1cc(C2=NN(C(C)=O)C(c3cccc(Nc4ccnc5cc(C(F)(F)F)ccc45)c3)C2)cc(OC)c1OC` (stereo not given) was run?
Answer: Its growth is 40.2%.

Question: With `CC(C)CSc1nc(Nc2ccccc2)c(C#N)c(-c2ccc(F)cc2)n1` as the compound, how does the growth read?
Answer: The growth was 29.1%.

Question: With `CNc1cccc2c1C(=O)c1cccc(N)c1C2=O` as the compound, how does the growth read?
Answer: Its growth is 45.9%.

Question: Which growth does the source give for `NC(=O)c1ccc(C2C3=C(CCCC3=O)OC3=C2C(=O)c2ccccc2C3=O)cc1` (stereo not given) here?
Answer: The growth was -1.02% (active).

Question: How did the growth turn out when `C=CCn1c(SCC(=O)Nc2ccc(C(=O)/C=C/c3ccc(Cl)cc3)cc2)nnc1-c1cc(OC)c(OC)c(OC)c1` was run?
Answer: Its growth is 78.9%.

Question: How did the growth turn out when `C=C1C(=O)O[C@H]2[C@H]1CC/C(C=Nc1c(N)cc(F)cc1Br)=C\CC[C@@]1(C)O[C@@H]21` was run?
Answer: Its growth is 50%.

Question: `COc1cc(-c2csc(NC(=O)Nc3ccc(Cl)cc3)n2)cc(OC)c1OC` was tested. Which growth did it give?
Answer: Its growth is -7.45% (active).

Question: With `COc1ccc(C(=O)c2cc(OC)c(C)c(OC)c2)cc1OC(=O)CCl` as the compound, how does the growth read?
Answer: The growth was 43.8%.

Question: `Nc1c(C(=O)Nc2cccc3ccccc23)sc2nc3c(cc12)COCC3` was tested. Which growth did it give?
Answer: Its growth is 57.1%.

Question: For `CN(C)C(CNc1oc(-c2cccc3ccccc23)nc1C#N)c1ccco1` (stereo not given), which growth is on record?
Answer: Its growth is 72%.

Question: Which growth does the source give for `Cc1cnc(-c2ccc(-c3ccc(NC(=O)Nc4c(F)cc(F)cc4F)cc3F)c3c2C(=O)NC3)[nH]1` here?
Answer: The growth was 73.6%.

Question: How did the growth turn out when `COc1ccc(-c2cc(C(=O)N3N=C(c4ccc(N)cc4)CC3c3ccc(OC)cc3)c3cc(OC)ccc3n2)cc1` (stereo not given) was run?
Answer: The growth was 43.4%.

Question: For `COc1cc([C@H](C)c2ccc3ccccc3c2)cc(OC)c1OC`, which growth is on record?
Answer: Its growth is 42.2%.

Question: `O=c1nc(-c2ccccc2)c2cc(-c3ccc(N4CCCC4)nc3)ccc2[nH]1` was tested. Which growth did it give?
Answer: Its growth is 62.3%.

Question: For `Cc1cccc2nc3c(n12)C(=O)C(=O)c1ccccc1-3`, which growth is on record?
Answer: The growth was 62.5%.

Question: With `CC(=O)Nc1c(C(=O)Nc2ccccc2)sc2nc3c(cc12)C(OC(C)=O)CCC3` (stereo not given) as the compound, how does the growth read?
Answer: The growth was 93.5%.

Question: Which growth does the source give for `CCN1CCN(c2ccc(NC(=O)Nc3nc4ccc(-c5ccccc5OC)cc4s3)cc2)CC1` here?
Answer: Its growth is -45.4% (active).

Question: `Cc1cc(Cl)cc(CN(Cc2ccccc2)Cc2c(O)ccc3ccccc23)c1O` was tested. Which growth did it give?
Answer: Its growth is 89.5%.

Question: With `COC1=CC=CC2(OC)C3(O)CCCc4cccc(c43)N3C(=O)COC132` (stereo not given) as the compound, how does the growth read?
Answer: The growth was 97.7%.

Question: With `C=C1C(=O)O[C@H]2[C@H]1CC/C(COC(=O)N1CCC[C@H]1C(=O)Nc1ccc(OC)c(C(N)=O)c1O)=C\CC[C@@]1(C)O[C@@H]21` as the compound, how does the growth read?
Answer: Its growth is 29.8%.

Question: `Cc1cc(C)nc(NS(=O)(=O)c2ccc(Nc3ccc4c5c(n(CCCN(C)C)c(=O)c4c3)-c3ccccc3C5=O)cc2)n1` was tested. Which growth did it give?
Answer: The growth was 102%.

Question: For `COc1cc(NC(=O)c2cc(O)c(C/C=C(\C)CCC=C(C)C)c(O)c2)cc2c1O[C@]1(C)CC[C@@H](O)C(C)(C)[C@H]1C2`, which growth is on record?
Answer: The growth was 18%.

Question: `CCCCCCN1C(=O)CN=C1Nc1ccc2cc3ccc(NC4=NCC(=O)N4CCCCCC)cc3nc2c1` was tested. Which growth did it give?
Answer: Its growth is 32.9%.

Question: For `Nc1ccc(C2=NN(C(=O)c3cc(-c4ccc(Cl)cc4)nc4ccccc34)C(c3ccccc3)C2)cc1` (stereo not given), which growth is on record?
Answer: The growth was 30.8%.

Question: How did the growth turn out when `CN(CCC#N)C(=O)Nc1ccccc1` was run?
Answer: The growth was 97.2%.

Question: How did the growth turn out when `C=C(C)[C@@H]1CC[C@]2(C(=O)OCCCC[P+](c3ccccc3)(c3ccccc3)c3ccccc3)CC[C@]3(C)[C@H](CC[C@@H]4[C@@]5(C)CC[C@H](OC(=O)C(Cl)Cl)C(C)(C)[C@@H]5CC[C@]43C)[C@@H]12` was run?
Answer: Its growth is -14.3% (active).

Question: With `CSc1cccc(NC(=O)Nc2nc3c(C)cccc3s2)c1` as the compound, how does the growth read?
Answer: Its growth is 95%.

Question: With `O=C(O)c1cn(C2CC2)c2cc(N3CCN(Cc4nnc(Nc5ccccc5)o4)CC3)c(F)cc2c1=O` as the compound, how does the growth read?
Answer: The growth was 85.4%.

Question: With `O=C1CS/C(=N/c2nnc(-c3ccc(O)cc3)s2)N1` as the compound, how does the growth read?
Answer: The growth was 75.3%.

Question: `COc1ccc2c(c1)C1(C(=O)N2)C(C#N)=C(c2ccccc2)Nc2c1c(-c1ccccc1)nn2-c1ccccc1` (stereo not given) was tested. Which growth did it give?
Answer: Its growth is 63.4%.

Question: `CCN1CCC[C@H]1c1cc(O)c2c(c1OC)C[C@H]1C[C@H]3[C@H](N)C(=O)C(C(N)=O)=C(O)[C@@]3(O)C(=O)C1=C2O` was tested. Which growth did it give?
Answer: Its growth is -8.2% (active).

Question: `O=C(/C(=C/c1ccc([N+](=O)[O-])cc1)SCc1ccccc1)c1ccc(Cl)cc1` was tested. Which growth did it give?
Answer: The growth was 47.8%.
